A selection: hits, their analogues and other compounds. The true share with any hit is near 15%.
12-LOX inh – inhibitors of human 12S-lipoxygenase ALOX12; P18054; purified 12hLO, xylenol orange hydroperoxide absorbance; Potency, µM (top dose mostly 108 µM), without a hit: top-dose activity change, negative = inhibition, hits mostly inhibitors; 580,000 compounds, 1.1% hits
Target sequence (P18054 whole entry, looked up): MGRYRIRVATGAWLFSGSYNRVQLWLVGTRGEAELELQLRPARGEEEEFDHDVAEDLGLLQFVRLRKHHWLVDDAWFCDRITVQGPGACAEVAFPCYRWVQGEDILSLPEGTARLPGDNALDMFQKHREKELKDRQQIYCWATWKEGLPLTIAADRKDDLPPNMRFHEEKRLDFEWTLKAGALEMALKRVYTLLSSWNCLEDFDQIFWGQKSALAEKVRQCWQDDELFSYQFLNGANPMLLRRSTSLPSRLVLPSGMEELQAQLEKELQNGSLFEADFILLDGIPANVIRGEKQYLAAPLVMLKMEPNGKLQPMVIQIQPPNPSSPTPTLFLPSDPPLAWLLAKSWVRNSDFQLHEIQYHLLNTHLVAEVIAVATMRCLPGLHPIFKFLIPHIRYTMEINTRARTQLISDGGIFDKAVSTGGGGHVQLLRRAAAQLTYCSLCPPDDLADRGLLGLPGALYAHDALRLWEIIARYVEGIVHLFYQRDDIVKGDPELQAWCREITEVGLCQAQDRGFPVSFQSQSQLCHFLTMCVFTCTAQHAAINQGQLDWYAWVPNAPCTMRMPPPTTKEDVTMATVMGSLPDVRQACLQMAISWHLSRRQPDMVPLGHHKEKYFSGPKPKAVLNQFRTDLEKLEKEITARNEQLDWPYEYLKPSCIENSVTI
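Purified human 12hLO at 150 nM in 25 mM Hepes, 0.01% Triton X-100, pH 7.0, preincubated 15 min at room temperature with compound. Reaction started with 40 uM arachidonic acid, 30 min at room temperature. Hydroperoxide measured by Fe-xylenol orange, 573/405 nm absorbance ratio.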
ELG1 repair inh – blocks ELG1-dependent DNA repair in HEK293T cells | HEK293T ELG1-luciferase reporter, luminescence, 16 h; DNA damage induced by 5-fluorouridine | Potency, µM (highest dose often 46.1 µM), for the others: at the highest dose activity change, negative = inhibition, most hits filed as inhibitors | 330,000 compounds, 2.3% hits | AID 504467; note: nearly all actives have a fitted effect of over 55% in size
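Step one: seed 2,000 cells per well. Step two: pin-transfer compound or DMSO alongside 5-fluorouridine. Step three: incubate 16 hr, 37 °C, 5% CO2. Step four: add ONE-Glo, wait 30 min, read luminescence.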
TDP1 cell noCPT – qHTS for Inhibitors of human tyrosyl-DNA phosphodiesterase 1 (TDP1): qHTS in cells in absence of CPT; 420,000 compounds, 15% hits; DT40 Tdp1-/- hTDP1 cells, no CPT, ATP luminescence, 48 h; Potency, µM (highest dose often 46.2 µM), inactives show at the highest dose activity change, negative = growth inhibition, hits mostly inhibitors; AID 686978, 2013; note: nearly all actives have a fitted effect of over 55% in size
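Luminescent ATP content (CellTiter-Glo) served as the growth readout. Knockout chicken DT40 cells expressing human TDP1 were exposed to compounds without camptothecin for a minimum 48 hr at 37 °C.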
RORg inh – ROR gamma (mouse) transcription inhibition; P51450; Drosophila S2 Gal4-RORgamma UAS-luciferase reporter, 20 h; Potency, µM (doses to about 53.6 µM), without a hit: at the highest dose activity change, negative = inhibition, hits mostly inhibitors; 310,000 compounds, 5.4% hits; AID 2551; note: nearly all actives have a fitted effect of over 60% in size
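Drosophila S2 cells stably expressing Gal4-DBD/mouse RORγ fusion under metallothionein promoter plus UAS-luciferase; compound 1 h, then 700 uM CuSO4 induction for 20 h at ambient temperature; inhibition read as reduced luminescence.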
Gal4-VP16 FLuc – inhibits Gal4-VP16 luciferase reporter, ROR gamma counter-screen. Drosophila S2 Gal4-VP16 UAS-luciferase, luminescence, 20 h. Potency, µM (series often up to 53.6 µM), for inactives: top-dose activity, negative = inhibition, actives largely listed as inhibitors. 310,000 compounds, 3.5% hits;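 note: Gal4-VP16 expression switched on by copper sulfate through the metallothionein promoter; nearly all actives have a fitted effect of over 50% in size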
TDP1 cell CPT – growth inhibition of DT40 Tdp1-/-;hTDP1 cells with camptothecin (screen for TDP1 inhibitors); chicken DT40 Tdp1-/-;hTDP1 cells + 20 nM CPT, ATP luminescence, 48 h; Potency, µM (top dose mostly 46.2 µM), inactives show at the highest dose activity change, negative = growth inhibition, usual class: inhibitors; 420,000 compounds, 12% hits; AID 686979; note: nearly all actives have a fitted effect of over 55% in size
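Chicken DT40 Tdp1-/- cells complemented with human TDP1, 400 cells/well, exposed to compounds plus 20 nM camptothecin for at least 48 h at 37 C; viability read as ATP content by CellTiter-Glo luminescence.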
* hit, by the source's call; i = inactive; ? = inconclusive; nt = no result shown; [ ] = remark or other dose. Calls come from the whole dose curve; as a rule, active = well fitted curve in the direction sought with a large enough effect; inconclusive = small, poorly fitted or top-dose-only effect, or another doubt; inactive = no such curve, though single readings can be large; an effect the other way counts as inactive or inconclusive. % is set by controls: 0 for no effect and ±100 for the full control effect; potency is the fitted concentration of half-maximal effect.

SMILES	12-LOX inh	ELG1 repair inh	TDP1 cell noCPT	RORg inh	Gal4-VP16 FLuc	TDP1 cell CPT
O=C(NC1CCN(Cc2ccccc2)CC1)c1cccc2c1CCN2C(=O)c1ccccc1	-1.5%	nt	nt	nt	nt	nt
Oc1ccc2ccccc2c1CN1CCOCC1	7.08µM*	6.8%	-22.0%	-18.3%	4.8%	-13.3%
COc1ccc(C=C2SC(=S)NC2=O)cc1	-26.2%	nt	18.4µM*	nt	nt	?
O=C(C[N+]12CCCc3cccc(c31)CCC2)c1ccc2ccc3cccc4ccc1c2c34	nt	nt	5.01µM*	nt	nt	6.31µM*
Cc1ccc(S(=O)(=O)N2CCN(C(=O)c3cc4c(s3)CCCC4)CC2)cc1	-10.8%	6.5%	16.4µM*	nt	nt	?
COc1cccc(CN(C)CC(=O)NC2CCCCCC2)c1OC	-27.8%	nt	nt	nt	nt	nt
CCOC(=O)c1c(C)oc2nc(C)nc(NCCc3ccc(C)cc3)c12	-12.2%	nt	?	nt	nt	20.6µM*
CCOc1ccc2c(=O)c(-c3ccc(OC)c(OC)c3)coc2c1	36.9%	nt	nt	nt	nt	nt
Cc1cccc(CCN2C(Nc3ccccc3)=NC[C@@H]2CC(C)C)c1	22.7%	-4.8%	20.6µM*	nt	nt	18.4µM*
Cc1ccc(C)c(NC(=O)c2ccccc2O)c1	0.0%	?	9.2µM*	?	?	8.2µM*
CC(C)(C)c1ccc(C(=O)Nc2ccc(CN3CCS(=O)(=O)CC3)cc2)cc1	177.6%	7.2%	20.6µM*	32.4%	?	16.4µM*
CC(C)(CNC(=O)CCc1ncc(-c2ccc(F)cc2)o1)N1CCOCC1	1.1%	nt	nt	nt	nt	nt
Cc1ccc2nc(-c3ccc(NC(=O)CN(c4ccccc4C)S(C)(=O)=O)cc3)sc2c1	-3.5%	?	14.6µM*	18.4%	-0.6%	20.6µM*
Cn1nc(-c2nncn2CC2CC2)c2c1CCN(C(=O)c1ccncc1)C2	37.4%	nt	nt	nt	nt	nt
O=[N+]([O-])c1cccc(COc2ccccc2CN2CCOCC2)c1	-0.4%	nt	?	nt	nt	?
CC(=O)Nc1ccc(NC(=O)CSc2ccc(-c3sc(C)nc3C)nn2)cc1	0.0%	-3.2%	?	-14.9%	-6.0%	-22.1%
COc1ccc(-c2c(C)[nH]n3c(=O)c(Cc4ccccc4)c(C)nc23)cc1	-12.2%	?	20.6µM*	2.51µM*	3.16µM*	13µM*
CC(=O)Oc1ccc(N2C(=O)C3C4C=CC(CO)(O4)C3C2=O)cc1 (configuration not stated)	-13.9%	19.2%	4.61µM*	5.01µM*	?	2.59µM*
Cc1ccccc1CNC(=O)c1ccc(CN2C(=O)CCn3nccc32)cc1	-7.3%	nt	nt	nt	nt	nt
CCn1ncc(N2CCCC(CC(=O)NCc3cccc(Cl)c3)C2)cc1=O (configuration not stated)	52.4%	nt	nt	nt	nt	nt
CCN(CC)C(=O)C1CCCN(C(=O)c2ccc3nc(-c4cccc(OC)c4)oc3c2)C1 (configuration not stated)	7.7%	nt	11.6µM*	nt	nt	23.1µM*
Cc1[nH]n2c(=O)c(C#N)c(-c3ccccc3)nc2c1-c1ccccc1	0.0%	12.5%	-11.4%	23.0%	-17.3%	3.4%
CC(Oc1ccc(Cl)cc1)C(=O)OCc1nc(N)nc(N)n1 (configuration not stated)	2.9%	nt	nt	nt	nt	nt
CCC(=O)Nc1nnc(SCC(=O)NCC2CCCO2)s1 (configuration not stated)	i	nt	0.291µM*	nt	nt	-15.3%
